{"source": "PubChem BioAssay (Tox21)", "note": "Results filed as inconclusive are left out. Calls of active or inactive are those of the source. Calls follow the shape of the dose curve; as a rule, active = well fitted cell-killing curve with a large enough effect in the repeat runs; inconclusive = weak or mixed curves; inactive = flat fitted curve, though single readings scatter. % is scaled to controls: 0 for no effect and ±100 for the full control effect.", "data": [{"test": "qHTS RealTime-Glo MT Cell Viability Assay in HepG2 cells - 32 hour (AID 1224877); also: nearly all actives have a fitted effect of over 55% in size", "details": "RealTime-Glo luminescence; series mostly up to 76.8 µM", "text": "U.S. Tox21 Program National Center for Advancing Translational Sciences [NCATS] NIH Chemical Genomics Center [NCGC] U.S. Environmental Protection Agency [EPA] National Institutes of Environmental Health Sciences [NIEHS] National Toxicology Program [NTP] U.S. Food and Drug Administration [FDA] Tox21 Assay Overview: Measure of cell viability is critical in the cell-base assay. Analysis of cell viability is necessary for the characterization of cell responses to cytotoxic drugs and environmental stress. A RealTime-Glo MT Cell Viability Assay to monitor cell viability in real time of continues cell culture during 40 hours of compound treatment was used to screen Tox21 10K library compounds in HepG2 cells. The RealTime-Glo MT Cell Viability Assay is a nonlytic, homogeneous, bioluminescent method to measure cell viability in real time using a simple, plate-based method. The assay involves adding NanoLuc luciferase and a cell-permeant prosubstrate to cells in culture. Viable cells reduce the proprietary prosubstrate to generate a substrate for NanoLuc luciferase. This substrate diffuses from cells into the surrounding culture medium, where it is rapidly used by the NanoLuc Enzyme to produce a luminescent signal. The signal correlates with the number of viable cells, making the assay well suited for cytotoxicity studies.\nTox21 Assay Protocol Summary: The mixture of HepG2 cell suspension and reagents were dispensed at 600cells/6 ul/well in 1536-well tissue culture treated black solid bottom plates using a Multidrop dispenser. After the assay plates were incubated at a 37 C/5% CO2 incubator for 5 hours, 23 nL of compounds dissolved in DMSO, positive and negative controls was transferred to the assay plate by a pintool work station. The plates were incubated at 37 C for 40 hours. The luminescence intensity were measured at 0h, 8h, 16h, 24h, 32h and 40h time points using ViewLux plate reader during compound treatment.", "values": [{"smiles": "c1ccc2c(CC3=NCCN3)cccc2c1", "outcome": "inactive"}, {"smiles": "CC(Oc1cc(Cl)ccc1Cl)C(=O)O", "note": "(stereo not given)", "outcome": "inactive"}, {"smiles": "Cc1ccccc1C(N)=O", "outcome": "inactive"}, {"smiles": "NCCOCCN", "outcome": "inactive"}, {"smiles": "CC(C)OC(=O)CCC(=O)OC(C)C", "outcome": "inactive"}, {"smiles": "CC(N)CCCC(C)(C)O", "note": "(stereo not given)", "outcome": "inactive"}, {"smiles": "CCO", "outcome": "inactive"}, {"smiles": "CC(C)C[C@@H]1[C@H](c2ccccc2)OC(=O)N1CCCN1CCCCCC1", "outcome": "inactive"}, {"smiles": "C=C(C)[C@@H]1CC=C(C)CC1", "outcome": "inactive"}, {"smiles": "CO[C@@]1(NC(=O)Cc2cccs2)C(=O)N2C(C(=O)O)=C(COC(N)=O)CS[C@@H]21", "outcome": "inactive"}, {"smiles": "C=CCN1C[C@H](C(=O)N(CCCN(C)C)C(=O)NCC)C[C@@H]2c3cccc4[nH]cc(c34)C[C@H]21", "outcome": "inactive"}, {"smiles": "COC(=O)CCCCC(=O)O", "outcome": "inactive"}, {"smiles": "O=C(CCCCC(=O)Nc1c(I)cc(I)c(C(=O)O)c1I)Nc1c(I)cc(I)c(C(=O)O)c1I", "outcome": "inactive"}, {"smiles": "CCCCCCCCCOC(=O)c1ccccc1C(=O)OCCCCCCCCC", "outcome": "inactive"}, {"smiles": "CCOC(=O)CC1(C)OCC(C)O1", "note": "(stereo not given)", "outcome": "inactive"}, {"smiles": "Cc1cccc(Cl)c1", "outcome": "inactive"}, {"smiles": "CC(C)Nc1ccccc1", "outcome": "inactive"}, {"smiles": "OC[C@@H](O)C(O)[C@@H](O)CO", "note": "(stereo not given in full)", "outcome": "inactive"}, {"smiles": "CCc1occc(=O)c1O", "outcome": "inactive"}, {"smiles": "C=CCCCCCCCC", "outcome": "inactive"}, {"smiles": "CCC(=O)CC", "outcome": "inactive"}, {"smiles": "CCOc1cccc(N)c1", "outcome": "inactive"}, {"smiles": "CCC(C)C(C)=O", "note": "(stereo not given)", "outcome": "inactive"}, {"smiles": "CCCCCCCCCCOC(C)=O", "outcome": "inactive"}, {"smiles": "Fc1ccccc1", "outcome": "inactive"}, {"smiles": "Cc1ccc(C(C)NC(=O)[C@@H](NC(=O)OC(C)C)C(C)C)cc1", "note": "(stereo not given in full)", "outcome": "inactive"}, {"smiles": "CCCSSCCC", "outcome": "inactive"}, {"smiles": "Cc1c(N)cccc1Cl", "outcome": "inactive"}, {"smiles": "CC(=O)O[C@H]1C[C@@H]2CC[C@@]1(C)C2(C)C", "outcome": "inactive"}, {"smiles": "Cc1cc(C)c(C(=O)O)c(C)c1", "outcome": "inactive"}, {"smiles": "CC1=C(C(=O)O)N2C(=O)[C@@H](NC(=O)[C@H](N)c3ccccc3)[C@H]2SC1", "outcome": "inactive"}, {"smiles": "CNCCS(=O)(=O)O", "outcome": "inactive"}, {"smiles": "CC(=O)O[Si](C)(OC(C)=O)OC(C)=O", "outcome": "inactive"}, {"smiles": "CCCCCCCCCCCCCCCCCCOCCO", "activity change, negative = cytotoxic": "-5.24% [at 15.8 µM] (inactive)"}, {"smiles": "CC(C)(CO)C(O)C(=O)NCCCO", "note": "(stereo not given)", "outcome": "inactive"}, {"smiles": "CN(C)CCCO[C@@H]1[C@H]2OC(C)(C)O[C@H]2O[C@@H]1C(O)CO", "note": "(stereo not given in full)", "outcome": "inactive"}, {"smiles": "COCCc1ccccn1", "outcome": "inactive"}, {"smiles": "C#CCN[C@@H]1CCc2ccccc21", "outcome": "inactive"}, {"smiles": "O=NN(CCCl)C(=O)NC1CCCCC1", "outcome": "inactive"}, {"smiles": "COC(=O)CCCCC(CCSS/C(CCO)=C(\\C)N(C=O)Cc1cnc(C)nc1N)SC(C)=O", "note": "(stereo not given)", "outcome": "inactive"}]}]}
